The values below come from ChEMBL document CHEMBL4513216, “Probing the Open Global Health Chemical Diversity Library for Multistage-Active Starting Points for Next-Generation Antimalarials” (ACS Infect Dis, 2020).

Structures are written as SMILES. Out of some 69,000 compounds screened, about 8,600 (12%) showed an effect of 50% or more. What follows is part of a selection rich in strong results, with near analogues and random picks from the rest.

The test system of the test is Plasmodium berghei. Kind of test: Screen against P. berghei liver stage (PbLuc), transformed with Luciferase, at 10uM. The format is functional, HepG2. The following applies: tested at 10 uM.
Turning to `COc1ccccc1OC1CN(C(=O)Cc2c(C)nc3ccccn23)C1`, the INHIBITION came out at -7.2%. The result for `c1cnc(N2CCOC3(CCN(CC4CCOC4)CC3)C2)nc1` (centres undefined) reads 8.64%.

Turning to `O=C(c1ccon1)N1CCCCC1c1nc2cc(F)ccc2[nH]1` (centres undefined), the INHIBITION was 62.9%. The result for `O=S(=O)(CCNC1CCc2ncnn2C1)c1ccccc1` (centres undefined) reads 20.6%. As for `CC(NC(=O)NCCCn1cccn1)c1ccc2c(c1)OCCCO2` (centres undefined), the INHIBITION is on record as -6.7%. On to `O=C(COC1CCCC1)NS(=O)(=O)c1ccc2c(c1)OCCCO2`, for which the INHIBITION is on record as 8.64%. The result for `CN(Cc1ccco1)Cc1cnc2n1CCN(c1ncccn1)CC2` reads 2.4%. With `CC(=O)N(CCc1ccccc1)CC(=O)NC1(C#N)CC1` the figure was -3.39%; with `Cc1n[nH]c(C2CN(C(=O)CCc3ccco3)CCO2)n1` (centres undefined), -29.2%; with `COC(=O)C(CNC(=O)Nc1nncs1)Cc1ccc(F)cc1` (centres undefined), 37.6%.

On to `CC(C)C1CN(C(=O)c2cccs2)CCS1` (centres undefined), for which the INHIBITION is on record as 29.5%. The result for `COCCN1CCC(NC(=O)Cn2cc(C)c3ccccc32)CC1` reads 17.4%; that for `CC(C)C(NC(=O)Nc1ccc(F)cc1)C(=O)N(C)C` (centres undefined), 18.7%. The result for `CC(=O)N1CC[C@H]2OCC[C@@H](C(=O)NCc3ccco3)[C@H]2C1` reads 35.7%; that for `Cc1ccnc(C2CN(Cc3cnn(-c4ccccc4C(=O)O)c3)C2)n1`, 14.5375%. The result for `Cc1nc(N2CCC(CN3CCCC3)CC2)c2cnn(C)c2n1` reads 57.2%; that for `CN(C)CCN1CCC2(CC1)CN(Cc1cccnc1)C(=O)CO2`, 41.2%.

In the case of `Cc1ccc(NC2CCN(C(=O)c3cccc4c3ccn4C)CC2)nn1`, the INHIBITION was found to be 31.2%. Take `COc1ccccc1C(=O)N1CCOCC1c1c(C)n[nH]c1C` (centres undefined): the INHIBITION amounted to -34.8%.

Regarding `O=C(Cc1cccs1)N1CCC(O)(CN2CCc3ccccc3C2)C1` (centres undefined), the INHIBITION turned out to be 38.2%. With `Cc1nn(CC(=O)n2cccn2)c(C)c1I` the figure was 8.53%.

Turning to `Cc1cc(N2CCC(C(=O)N(C)C)CC2)nc(-c2ccncc2)n1`, the INHIBITION was -148%. In the case of `O=C(c1ccoc1)N1CC[C@@H]2O[C@@H](COCc3ccncc3)CC[C@@H]21`, the INHIBITION is on record as 52%. `CC(C)CCN(C)C(=O)c1nc(S(C)(=O)=O)n2ccccc12`: the INHIBITION was 46.5%. The result for `CC(C)CN1Cc2c(C(=O)NC3CC3)ncn2-c2ccccc2S1(=O)=O` reads 50.9%. With `Cc1cccc(C2(CNC(=O)CCNS(C)(=O)=O)CCCC2)c1` the figure was 67.5%. As to `CC(C)C(=O)N1CCN(Cc2csc(-c3ncccn3)n2)CC1`, the INHIBITION was 41.8%. With `O[C@H]1CCCC[C@@H]1N1CCN(CCCc2ccc3c(c2)OCO3)CC1` the figure was 53.8%; with `O=C1CCC(C(=O)Nc2ccc(=O)n(Cc3ccc(Cl)c(Cl)c3)c2)N1` (centres undefined), -20.5%. With `CC(CN1CCOCC1)NC(=O)Nc1cccnc1-n1cccn1` (centres undefined), the INHIBITION stood at -31.1%. The result for `Cc1cccc(N2CCC3(CCCN(C(=O)Cc4cccnc4)C3)C2)n1` (centres undefined) reads 17.5%; that for `Cc1cccc(CN2CCc3ncnc(NC4CCC4)c3CC2)n1`, -24.8%; that for `O=S(=O)(N1CCCCCC1)N1CCN(Cc2ccc(F)cc2Br)CC1`, 71.2%.

In the case of `O=C(CCOc1ccc(Br)cc1)N1CCN(c2cnccn2)CC1`, the INHIBITION came out at 43.2%. With `Cc1nc(CN(Cc2ccc3c(c2)OCCO3)C2CCCC2)no1` the figure was -31.8%; with `CCN(C)C(=O)Cn1c(-c2ccco2)nn(-c2ccccc2OC)c1=O`, 33.3%; with `Cc1ncc(CNC2CCc3nc(C(C)C)nn3C2)s1` (centres undefined), 24.7%. For `O=c1cc(N2CCCCC2)cnn1CC(O)C(F)(F)F` (centres undefined), the INHIBITION came to -29.1%. The result for `O=C(CCC1CCCO1)NCCN1CCCCC1` (centres undefined) reads 52.2%. For `O=C([C@@H]1C[C@@H]2CCN(Cc3ccoc3)C[C@H]2O1)N1CCCC1`, the INHIBITION worked out at 26.7%. `CCc1ccc2c(c1)C(CCNC(=O)Cc1cccc(F)c1)C(=O)N2` (centres undefined): the INHIBITION is 37.8%. With `CCCN(Cc1ccc(C#N)cc1)Cc1nnsc1Cl` the figure was 52%; with `Cc1csc(N2CCCN(C(=O)c3occc3C)CC2)n1`, 46.2%. With `COC(=O)NCc1cc2n(n1)CCCN(C(C)=O)C2`, the INHIBITION is on record as 9.3%. With `CC(C)[C@H](NS(C)(=O)=O)C(=O)NCc1cc(-c2ccccc2)nn1C` the figure was 20.4%; with `CCc1ccc(CN(Cc2ccco2)C(C)C(C)C)nc1` (centres undefined), 60.7%; with `Cc1nc(SCC(=O)Nc2ccc(C(N)=O)cc2)c(C#N)c(C)c1C`, 48.7%. The result for `COCC(=O)Nc1nnc2n(Cc3cccc(OC)c3)[nH]c(C)c1-2` reads -14.8%; that for `CN1C(=O)COc2ccc(NC(=O)CCc3nc4cccnc4[nH]3)cc21`, 39.7%; that for `CCn1cc(CN2CCCN(C(=O)CCc3ccncc3)CC2)cn1`, 31%. With `CC(=O)N1CCCC2(C1)CN(C(=O)Cc1ccccc1)CCO2` (centres undefined) the figure was 41.6%; with `CN(C)c1nc2ncc(Cl)cc2cc1C#N`, -8.35%. Take `Cn1ncc2c(N3CCC(CCO)CC3)nc(C(C)(C)C)nc21`: the INHIBITION worked out at 22.9%. The result for `Cc1nccn1CCC1CCN(C(C)C)CC1` reads 38.8%.

`CCOC[C@@]12CCC[C@@H]1CN(C(=O)COc1ccccc1OC)C2`: the INHIBITION was determined as 10.4%. The result for `NC(=O)CN1C[C@@H](c2ccccc2F)[C@@]2(CCCCC(=O)N2)C1` reads 21.95%; that for `CCOc1ccnc(N2CCCN(c3nc(C4CC4)ns3)CC2)n1`, -75.5%. The result for `CC(CCNC(=O)N1CCC1)N(C)C(=O)OC(C)(C)C` (centres undefined) reads 8.18%; that for `CNc1ncc(CN(C)c2nccc(CCC(F)(F)F)n2)cn1`, 43.1%; that for `CC(C)(C)c1cnc(CN2CCC(NC(=O)NC3CCCCC3)CC2)o1`, 60.8%.

On to `NC(=O)Cn1nc(-c2ccccc2F)ccc1=O`, for which the INHIBITION was 15.4%.

For `COCCn1ccc2ccc(C(=O)O)cc21`, the INHIBITION amounted to -19.6%. As for `CC(c1nc(-c2ccccc2)no1)N1CCc2c(ncn2C2CC2)C1` (centres undefined), the INHIBITION amounted to 78.3%. As to `O=C(C[C@@H]1COC[C@H]2CN(Cc3cccnc3)C[C@@H]12)N1CCOCC1`, the INHIBITION turned out to be 19.5%.

Consider `Cc1ccc(N2CCCC3(COCCN(c4ncccn4)C3)C2)nn1` (centres undefined), for which the INHIBITION is reported as -37.9%. The result for `CN(C)C(=O)CN1C(=O)C[C@@H]2[C@@H]1CCN2Cc1cccc(C#N)c1` reads 81.2%; that for `O=C(c1ccc(-c2cccs2)cc1F)N1CCN(CCO)CC1`, 38.7%; that for `CCc1nnc2n1CCN(C(=O)c1ccc(-c3ccco3)nc1C)C2`, 61.3%. With `NC(=O)[C@@H]1CCCN1C(=O)c1cn(C/C=C/c2ccccc2)nn1` the figure was 57.1%; with `CN(CC(=O)Nc1ccccc1C(=O)NC1CC1)Cc1ccccc1Cl`, 8.08%. The result for `CCN1CCC(CNC(=O)c2cc(Cl)c[nH]2)CC1` reads 7.39%. For `CSCCC1c2nc[nH]c2CCN1Cc1ccccc1C(F)(F)F` (centres undefined), the INHIBITION was determined as 69.1%.

`Cn1cc(C2CCCN2C(=O)c2cnc(-c3ccccn3)s2)cn1` (centres undefined): the INHIBITION is given as -59.7%. With `Cc1ccc(S(=O)(=O)NC(=O)CCC2CCCO2)cc1` (centres undefined) the figure was -7.35%; with `CN(Cc1ccccc1)CC(C)(C)NC(=O)c1cnns1`, 25.3%; with `COC(=O)CCC(=O)N1CCCC2(CCCN2Cc2cccc(F)c2)C1` (centres undefined), 37.6%. With `CSc1ccc(C(=O)N2CCOCC2c2c(C)nn(C)c2C)o1` (centres undefined) the figure was 23.4%. The result for `O=C(NCC(F)(F)F)C1CSCN1S(=O)(=O)c1ccc(F)cc1Cl` (centres undefined) reads -19.6%; that for `Cc1cc(C)n(CCN2CCC(N(C)Cc3noc(C4CC4)n3)C2)n1` (centres undefined), 68.5%.

In the case of `CCN(CC)C(=O)c1nc2c(s1)CCN(C(=O)CCC(=O)OC)CC2`, the INHIBITION was 12.7%. The result for `COc1cc(CN(C)C(=O)Nc2cc(C)on2)ccc1SC` reads 40.1%; that for `COc1ccc(CC2CN(C(=O)c3coc(C)n3)CCO2)cc1` (centres undefined), 9.05%; that for `Cc1cccc(C(=O)N2CCN(CCOC(C)C)CC2)n1`, -49.3%. Turning to `Cc1nn(C)c2c(N(C)Cc3cccs3)nc(C3CC3)nc12`, the INHIBITION is on record as -17.2%. The result for `NC(=O)C1CCN(C(=O)NCCOc2ccc3c(c2)OCO3)C1` (centres undefined) reads -69.3%; that for `O=C(c1ccncn1)N1CCC[C@]2(C[C@@H](OCC3CC3)CO2)C1`, 42.7%; that for `Cc1noc(Cl)c1CCC(=O)N1CCC(Nc2cccnn2)CC1`, -5.07%.

As for `CN1CCC(C(=O)N2CCC(c3ccc4c(N)n[nH]c4n3)CC2)CC1`, the INHIBITION is recorded as 34.75%. With `COc1ccnc(NC(Cc2ccccc2)C(=O)N(C)C)n1` (centres undefined) the figure was 8.7%; with `Cn1nc(C2CCCC2)c(-c2ccc3c(c2)OCO3)c1N`, 48%; with `CN(C)C(=O)COCC1CN(Cc2ccoc2)Cc2ncn(C)c21` (centres undefined), 12.5%. With `Cc1ncsc1C(=O)OCCN1CCCc2ccccc21`, the INHIBITION was 41.3%. The result for `Cn1cccc1-c1cc(C(=O)NCCCc2csc(N)n2)[nH]n1` reads 35%. Regarding `CC1CCN(c2nc3cn(C4CCS(=O)(=O)C4)c(=O)c-3c[nH]2)CC1` (centres undefined), the INHIBITION worked out at -16.3%. With `NC(=O)c1cc(C2CCCN(CCOc3ccc(F)cc3)C2)n[nH]1` (centres undefined), the INHIBITION is 27.25%. On to `c1coc(CN2CCC3(CCOCC3COCC3CC3)CC2)c1` (centres undefined), for which the INHIBITION stood at 18.6%. With `CC(C)(CNc1ccc(C#N)c(C(F)(F)F)c1)C(N)=O`, the INHIBITION is -21%. In the case of `Cc1cc(CN2C[C@@H]3COC[C@@H](C(=O)N4CCCCO4)[C@@H]3C2)no1`, the INHIBITION is 34.6%. Turning to `Cn1cc(CN2CCn3cc(CNC(=O)c4cccn4C)nc3C2)cn1`, the INHIBITION was found to be 62.6%. The result for `COCCCN(Cc1ccncc1)C(=O)CSc1ccc(F)cc1` reads 25.8%.

Regarding `O=C(C1CCCO1)N1CCC(Cn2cc(C3CCCC3)nn2)CC1` (centres undefined), the INHIBITION is 34.2%. The result for `CC(C)CNC(=O)C1=NOC2(CCN(Cc3ccc(C(C)C)cc3)C2)C1` (centres undefined) reads 80.2%; that for `Cn1ccnc1-c1cn(CCc2nnc(N)s2)nn1`, 40.2%; that for `CSc1ccc(-c2noc(CN(Cc3ccccc3)C(C)C)n2)cc1`, 46.1%. `O=C(O)C1(Oc2ccc(Cl)cc2)CCN(C2CCOCC2)CC1`: the INHIBITION is recorded as 24.7%. The result for `COCCN1C[C@@H]2CC[C@H]1CN(C(=O)CCc1n[nH]c(C)c1C)C2` reads -4.92%; that for `O=C(c1cscn1)N1CCc2[nH]nc(Nc3ccccc3)c2C1`, -15.625%; that for `CN(CCC#N)C(=O)Cn1nnnc1C(C)(C)C`, 61.9%. With `CC(NCc1c(C(C)C)nn(C)c1N1CCOCC1)C(=O)N(C)C` (centres undefined) the figure was 19.45%; with `COCCN1CCC(CNC(=O)c2cc(C)cc(C)c2)C1` (centres undefined), 58.3%; with `Cc1ccc(C(NC(=O)Cc2nc3ncccn3n2)C2CC2)cc1` (centres undefined), 53.4%. The result for `CCOCCCNC(=O)CN(c1cccc(F)c1)S(C)(=O)=O` reads 30%.

With `C[C@@H]1CN(c2ccc(Cl)cn2)C[C@@]1(O)C1CC1`, the INHIBITION is reported as 25.145%.

Take `CCn1ncc(-c2cc(C(F)F)nc3sc(C(N)=O)c(N)c23)c1C`: the INHIBITION is on record as 64.8%.
